# About 410 targets per protein were measured; listed, in parts, are those with the strongest signals and a random draw of the rest.
# What was measured:
# Experiment in all cases: glycan array binding signal (z-score within array); higher = stronger binding
# Settings in all cases: glycan notation: IUPAC condensed, linker removed
# [1] = molecular target: Fuc(a1-2)Gal(b1-3)GalNAc(b1-4)[Neu5Ac(a2-3)]Gal(b1-4)Glc
# Summary of the method: (§1)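 The binding signal is a Z-score computed within each array and averaged over linkers. Arrays of the same protein sequence at different concentrations or buffers were also averaged together. Data originate from 3228 arrays in the Consortium for Functional Glycomics database, kept only where the protein sequence was available.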
# [2] = molecular target: Fuc(a1-2)[Gal(a1-3)]Gal(b1-4)GlcNAc(b1-2)Man
# Summary of the method: as §1
# [3] = molecular target: Fuc(a1-2)[Gal(a1-3)]Gal(b1-4)GlcNAc(b1-2)Man(a1-3)[Fuc(a1-2)[Gal(a1-3)]Gal(b1-4)GlcNAc(b1-2)Man(a1-6)]Man(b1-4)GlcNAc(b1-4)GlcNAc
# Summary of the method: as §1
# [4] = molecular target: Fuc(a1-2)[Gal(a1-3)]Gal(b1-4)GlcNAc(b1-3)GalNAc
# Summary of the method: as §1
# [5] = molecular target: Fuc(a1-2)[Gal(a1-3)]Gal(b1-4)[Fuc(a1-3)]GlcNAc
# Summary of the method: as §1
# Fuc(a1-4)GlcNAc = molecular target: Fuc(a1-4)GlcNAc
# Summary of the method: as §1
# [6] = molecular target: Gal(a1-3)Gal(b1-3)GlcNAc(b1-2)Man(a1-3)[Gal(a1-3)Gal(b1-3)GlcNAc(b1-2)Man(a1-6)]Man(b1-4)GlcNAc(b1-4)GlcNAc
# Summary of the method: as §1
# [7] = molecular target: Gal(a1-3)Gal(b1-3)GlcNAc(b1-3)GalNAc
# Summary of the method: as §1
# [8] = molecular target: Gal(a1-3)Gal(b1-3)[Fuc(a1-4)]GlcNAc(b1-2)Man(a1-3)[Gal(a1-3)Gal(b1-3)[Fuc(a1-4)]GlcNAc(b1-2)Man(a1-6)]Man(b1-4)GlcNAc(b1-4)GlcNAc
# Summary of the method: as §1
# [9] = molecular target: Gal(a1-3)Gal(b1-4)GlcNAc(b1-2)Man
# Summary of the method: as §1
# [10] = molecular target: Gal(a1-3)Gal(b1-4)GlcNAc(b1-2)Man(a1-3)[Gal(a1-3)Gal(b1-4)GlcNAc(b1-2)Man(a1-6)]Man(b1-4)GlcNAc(b1-4)GlcNAc
# Summary of the method: as §1
# [11] = molecular target: Gal(a1-3)Gal(b1-4)GlcNAc(b1-6)GalNAc
# Summary of the method: as §1
# [12] = molecular target: Gal(a1-3)Gal(b1-4)[Fuc(a1-3)]GlcNAc
# Summary of the method: as §1
# Gal(a1-4)Gal(b1-4)Glc = molecular target: Gal(a1-4)Gal(b1-4)Glc
# Summary of the method: as §1
# [13] = molecular target: Gal(a1-4)Gal(b1-4)GlcNAc(b1-2)Man(a1-3)[Gal(a1-4)Gal(b1-4)GlcNAc(b1-2)Man(a1-6)]Man(b1-4)GlcNAc(b1-4)GlcNAc
# Summary of the method: as §1
# Gal(a1-6)Glc = molecular target: Gal(a1-6)Glc
# Summary of the method: as §1
# [14] = molecular target: Gal(b1-3)GlcNAc(b1-3)Gal(b1-4)GlcNAc(b1-2)[Gal(b1-3)GlcNAc(b1-3)Gal(b1-4)GlcNAc(b1-6)]Man(a1-6)[Gal(b1-3)GlcNAc(b1-3)Gal(b1-4)GlcNAc(b1-2)Man(a1-3)]Man(b1-4)GlcNAc(b1-4)[Fuc(a1-6)]GlcNAc
# Summary of the method: as §1
# [15] = molecular target: Gal(b1-3)GlcNAc(b1-3)Gal(b1-4)GlcNAc(b1-3)Gal(b1-4)GlcNAc(b1-2)[Gal(b1-3)GlcNAc(b1-3)Gal(b1-4)GlcNAc(b1-3)Gal(b1-4)GlcNAc(b1-6)]Man(a1-6)[Gal(b1-3)GlcNAc(b1-3)Gal(b1-4)GlcNAc(b1-3)Gal(b1-4)GlcNAc(b1-2)Man(a1-3)]Man(b1-4)GlcNAc(b1-4)[Fuc(a1-6)]GlcNAc
# Summary of the method: as §1
# Gal(b1-4)Gal = molecular target: Gal(b1-4)Gal
# Summary of the method: as §1
# Gal(b1-4)Glc = molecular target: Gal(b1-4)Glc
# Summary of the method: as §1
# [16] = molecular target: Gal(b1-4)GlcNAc(b1-2)Man(a1-3)Man(b1-4)GlcNAc(b1-4)GlcNAc
# Summary of the method: as §1
# [17] = molecular target: Gal(b1-4)GlcNAc(b1-3)Gal(b1-4)GlcNAc
# Summary of the method: as §1
# [18] = molecular target: Gal3S(b1-4)[Fuc(a1-3)]Glc6S
# Summary of the method: as §1
# Gal3S4S(b1-4)GlcNAc = molecular target: Gal3S4S(b1-4)GlcNAc
# Summary of the method: as §1
# Gal3S6S(b1-4)GlcNAc = molecular target: Gal3S6S(b1-4)GlcNAc
# Summary of the method: as §1
# Gal6S(b1-3)GlcNAc = molecular target: Gal6S(b1-3)GlcNAc
# Summary of the method: as §1
# [19] = molecular target: GalNAc(b1-4)GlcNAc(b1-2)Man(a1-3)[GalNAc(b1-4)GlcNAc(b1-2)Man(a1-6)]Man(b1-4)GlcNAc(b1-4)GlcNAc
# Summary of the method: as §1
# GalNAc3S(b1-4)GlcNAc = molecular target: GalNAc3S(b1-4)GlcNAc
# Summary of the method: as §1
# Glc(b1-4)Glc = molecular target: Glc(b1-4)Glc
# Summary of the method: as §1
# [20] = molecular target: GlcNAc(a1-4)Gal(b1-4)GlcNAc(b1-3)Gal(b1-4)GlcNAc
# Summary of the method: as §1
binder,measurement,setting,value
SJCP3842 (Schistosoma japonicum) (protein) MFKMRIINLVNISTVLLLINLLQTKSRLVGKENGFMLTVSIYGAQLSDKMTSVPVSWTIDYEDPEKSAFKKLVTDSCDTFSEYVKSQIPKGSVDGQCTSHIFQRPGSGSGVSISLTLSFIYVDVTQPDTVALKTELEKHFANFVTIHSHKITQAQFRINQKAIVIPTGDKDAIDGSKWKIIAIIALVALAIVVIGGFIYICVK,glycan array binding signal (z-score),[1],0.207
same,glycan array binding signal (z-score),[2],-1.05
same,glycan array binding signal (z-score),[3],0.46
same,glycan array binding signal (z-score),[4],0.343
same,glycan array binding signal (z-score),[5],0.536
same,glycan array binding signal (z-score),Fuc(a1-4)GlcNAc,4.44
same,glycan array binding signal (z-score),[6],3.31
same,glycan array binding signal (z-score),[7],0.153
same,glycan array binding signal (z-score),[8],2.45
same,glycan array binding signal (z-score),[9],-1.09
same,glycan array binding signal (z-score),[10],-0.76
same,glycan array binding signal (z-score),[11],-0.327
same,glycan array binding signal (z-score),[12],0.63
same,glycan array binding signal (z-score),Gal(a1-4)Gal(b1-4)Glc,-1.04
same,glycan array binding signal (z-score),[13],2.55
same,glycan array binding signal (z-score),Gal(a1-6)Glc,-1.59
same,glycan array binding signal (z-score),[14],1.25
same,glycan array binding signal (z-score),[15],1.37
same,glycan array binding signal (z-score),Gal(b1-4)Gal,-0.475
same,glycan array binding signal (z-score),Gal(b1-4)Glc,-1.59
same,glycan array binding signal (z-score),[16],-0.919
same,glycan array binding signal (z-score),[17],-0.05
same,glycan array binding signal (z-score),[18],2.61
same,glycan array binding signal (z-score),Gal3S4S(b1-4)GlcNAc,-0.987
same,glycan array binding signal (z-score),Gal3S6S(b1-4)GlcNAc,2.36
same,glycan array binding signal (z-score),Gal6S(b1-3)GlcNAc,-0.626
same,glycan array binding signal (z-score),[19],0.2
same,glycan array binding signal (z-score),GalNAc3S(b1-4)GlcNAc,0.48
same,glycan array binding signal (z-score),Glc(b1-4)Glc,-0.571
same,glycan array binding signal (z-score),[20],-0.28
